PubChem BioAssay AID1851 (National Center for Advancing Translational Sciences (NCATS), 2009)
“And” between values parts separate entries of the source, which are not always exact repeats. Identical values can stand only once. Screen size: about 16,000 compounds; about 5,100 (32%) were called active. Not shown: some 25% with an inconclusive outcome. The call rests on the fitted dose curve; in most records, active means well fitted curve in the direction sought with a large enough effect; inconclusive means small, poorly fitted or top-dose-only effect, or effect the other way; inactive means no such curve, though single readings can be large or run the other way. This is one part of the list. Square brackets hold non-standard residues; d marks the D form. Peptide text beside a SMILES is read from it.

Target: Cytochrome P450 3A4 (Homo sapiens) (UniProt P08684)
Experiment: Cytochrome panel assay with activity outcomes
Conditions: recombinant CYP, pro-luciferin dealkylation, luminescence, p450-cyp3a4; series mostly up to 57.1 µM; activity, negative = inhibition: at the top concentration
On the % scale 0 is the no-effect control and ±100 the full control effect.

Cytochrome P450 3A4 (Homo sapiens), sequence (P08684 whole entry, looked up): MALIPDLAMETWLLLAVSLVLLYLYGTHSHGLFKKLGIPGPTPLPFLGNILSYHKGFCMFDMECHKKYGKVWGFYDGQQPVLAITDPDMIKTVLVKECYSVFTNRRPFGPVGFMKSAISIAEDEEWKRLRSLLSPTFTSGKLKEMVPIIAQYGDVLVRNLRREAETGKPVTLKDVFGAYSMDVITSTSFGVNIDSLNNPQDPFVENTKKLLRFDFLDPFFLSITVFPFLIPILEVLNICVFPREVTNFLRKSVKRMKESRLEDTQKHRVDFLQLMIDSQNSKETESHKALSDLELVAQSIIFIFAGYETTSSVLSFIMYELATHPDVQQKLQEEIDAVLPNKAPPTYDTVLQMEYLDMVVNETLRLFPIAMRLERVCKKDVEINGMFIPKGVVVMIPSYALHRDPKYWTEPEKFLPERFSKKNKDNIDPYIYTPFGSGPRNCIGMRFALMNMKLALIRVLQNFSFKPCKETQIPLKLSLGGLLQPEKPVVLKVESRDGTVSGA

Row | Structure (SMILES) | AC50 | activity, negative = inhibition
1 | Cc1ccc2[nH]c(-c3ccccc3)c(CN(C)C)c(=O)c2c1 |  | 9.06% [at 2.29 µM] (inactive)
2 | COc1ccc(Oc2ncc3nc(-c4cccs4)c(=O)n(-c4ccccc4)c3n2)cc1 | 2.51 µM (active) | 
3 | CCOc1ccc(NC(=O)N2CCC(c3ccc(C)cc3)C2)cc1 (centres undefined) |  | -20.6% (inactive)
4 | Cc1ccc(C)c(S(=O)(=O)NC(CC(C)C)C(=O)O)c1 (centres undefined) |  | -37.6% (inactive)
5 | CCN(CC)C(=O)Cn1cnc([N+](=O)[O-])n1 |  | -15.3% (inactive)
6 | c1ccc2c3c([nH]c2c1)[C@@H]1[C@H]2CC[C@H]([C@H]4CCCN[C@H]42)N1CC3 |  | -11.2% [at 25.6 µM] (inactive)
7 | O=C(Cn1cc(C(F)(F)F)ccc1=O)N1CCN(S(=O)(=O)c2ccccc2)CC1 |  | -26.5% [at 11.4 µM] (inactive)
8 | Cn1c(=O)c2c(ncn2C[C@@H](O)CO)n(C)c1=O |  | -3.39% [at 25.6 µM] (inactive)
9 | COc1cccc(-c2ccc3ncnc(N(C)C)c3c2)c1 | 7.94 µM (active) | 
10 | Cc1ccc(CS(=O)(=O)CCC(=O)NCCCN2CCCC2)cc1 | 28.2 µM (active) | 
11 | COc1ccc(CNc2cc(-c3ccoc3)ncn2)c(OC)c1 | 15.8 µM (active) | 
12 | COCCn1c(C)cc(C2=NNC(=Nc3ccc(F)cc3)SC2)c1C |  | 15.3% [at 11.4 µM] (inactive)
13 | CCCSC1=C(C#N)C(c2cccnc2)C(C(=O)OCC)=C(c2ccccc2)N1 (centres undefined) | 11.2 µM (active) | 
14 | CN(C)c1nc2c(c(=O)[nH]c(=O)n2C)n1Cc1ccccc1Br |  | -21% (inactive)
15 | O=C(Nc1ccc(C(=O)Nc2ccc(C(=O)Nc3ccc(S(=O)(=O)O)c4cc(S(=O)(=O)O)cc(S(=O)(=O)O)c34)cc2)cc1)Nc1ccc(C(=O)Nc2ccc(C(=O)Nc3ccc(S(=O)(=O)O)c4cc(S(=O)(=O)O)cc(S(=O)(=O)O)c34)cc2)cc1 |  | -13.5% (inactive)
16 | Nc1ncnc2c1ncn2[C@H]1O[C@@H](C(=O)O)[C@@H](O)[C@H]1O |  | 0.186% [at 11.4 µM] (inactive)
17 | Cc1nc([N+](=O)[O-])c(N2CCN(C)CC2)n1Cc1ccccc1 |  | -12.8% (inactive)
18 | CCCCCCCC/C=C\CCCCCCCC(=O)NCCc1ccc(O)c(O)c1 | 3.16 µM (active) | 
19 | Oc1ccc(Cl)cc1Cc1cc(Cl)cc(Cc2cc(Cl)ccc2O)c1O |  | -24.4% [at 11.4 µM] (inactive)
20 | Cc1sc(=NC(=O)c2ccco2)n(C)c1-c1ccc(F)cc1 |  | 25.2% (inactive)
21 | CCn1ncc(C(=O)Nc2cc(C)on2)c1C |  | 6.4% [at 2.29 µM] (inactive)
22 | N[C@H](CO)C(=O)NCC(=O)O (H-[dS]-Gly-OH) |  | -1.48% [at 11.4 µM] (inactive)
23 | CC1=NN(c2ccccc2)C(=O)/C1=C\c1c(C)[nH]n(-c2ccccc2)c1=O |  | -9.32% (inactive)
24 | CCC/C=C(\CCC)C(NC(=O)c1ccccc1)c1ccccc1 (centres undefined) | 10 µM (active) | 

Row | Structure (SMILES) | AC50 | activity, negative = inhibition
25 | Clc1ccc(CSc2nnc(-c3cccnc3)o2)cc1 | 3.16 µM (active) | 
26 | COc1ccc2c(c1)-c1ccccc1S(=O)(=O)N2C |  | -20.4% (inactive)
27 | CC(=O)Nc1sc2c(c1C(N)=O)CCCC2 |  | -27.9% (inactive)
28 | CC(C)CN1CCC2(CC1)CCN(C(=O)c1cccn1C)CC2 |  | 2.24% (inactive)
29 | N[C@H](C(=O)O)c1cc(O)cc(O)c1 | 12.6 µM (active) | 
30 | COc1ccccc1CNc1nc(-c2ccc3c(c2)OCO3)nc2ccccc12 | 1.26 µM (active) | 
31 | CCOC(=O)CCN1C(=O)[C@H]2[C@@H]3[C@H](O)[C@H](O)CC(=O)[C@H]3CC[C@H]2C1=O |  | -4.78% [at 11.4 µM] (inactive) and -14.8% [at 11.4 µM] (inactive)
32 | O=C(CSc1ccc(Cl)cc1)Nc1ccc(N2CCN(c3ccccc3)CC2)c(F)c1 |  | -28.4% (inactive)
33 | O=C(Cn1c(SCC(=O)N2CCc3ccccc3C2)nc2ccccc21)NC1CCCC1 | 3.55 µM (active) | 
34 | COc1ccc(C(C(=O)NC2CCCC2)N(Cc2ccc(F)cc2)C(=O)c2ccn[nH]2)cc1OC (centres undefined) | 3.98 µM (active) | 
35 | CCC(C)n1nnc2c(=O)oc3ccccc3c21 (centres undefined) |  | -20% (inactive)
36 | O=[N+]([O-])c1ccc(/C=N/N/C(=N/c2ccccn2)c2ccccn2)cc1 |  | -22.7% (inactive)
37 | Cc1c(-c2c(C#N)c(N)nc3c2CCCCCC3)cnn1C | 7.94 µM (active) | 
38 | NCCSc1nc2ccccc2s1 | 3.16 µM (active) | 
39 | CN1CCCCC1=NCCCn1cnc2c1c(=O)n(C)c(=O)n2C | inactive | 
40 | Nc1nonc1-c1noc(CCCN2C(=O)c3ccccc3C2=O)n1 | 7.94 µM (active) | 
41 | O=C(/C=C/c1ccco1)NC(=S)Nc1ccc(N2CCOCC2)c(Cl)c1 |  | 12.4% [at 2.29 µM] (inactive)
42 | COCCn1c(=O)c(CCc2ccccc2)nc2cnc(OC)nc21 | 12.6 µM (active) | 
43 | O[C@@H](c1cc(C(F)(F)F)nc2c(Cl)cc(Cl)cc12)[C@@H]1CCCCN1 |  | -21% [at 11.4 µM] (inactive)
44 | O=[N+]([O-])c1cccnc1N1CCCCC1 |  | -1.84% (inactive)
45 | CC(C)=CCC/C(C)=C/CO/N=C1/C[C@@H](O)[C@@H](O)[C@@H]2[C@@H]3C(=O)N(C(C)(C)C)C(=O)[C@H]3CC[C@H]12 |  | -7.78% [at 11.4 µM] (inactive)
46 | CN(C)c1ncc2nc(-c3ccccc3)c(=O)n(CCC#N)c2n1 |  | 3.78% (inactive)
47 | COc1ccccc1CNc1ccnc(-c2c(C)noc2C)n1 | 5.01 µM (active) | 
48 | CCN(CC)c1ccc(NC(=O)c2cnn(CC)c2)cc1 |  | -22% (inactive)

Row | Structure (SMILES) | AC50 | activity, negative = inhibition
49 | Cc1ccc(/S(C)=N/S(=O)(=O)c2ccc(C)cc2)cc1 (centres undefined) |  | -0.155% [at 2.29 µM] (inactive)
50 | Cn1cc(-c2nnc(-c3ccccc3)o2)c2ccccc21 | 14.1 µM (active) | 
51 | COc1cccc(C(=O)Nc2nc3c(s2)CN(C)CC3)c1 |  | 12.5% (inactive)
52 | CCCCC1=NN2C(=N)CC(=O)N=C2S1 |  | -20.3% (inactive)
53 | CCOc1cc(/C=C2/NC(=O)N(CC(=O)Nc3cccc(C)c3)C2=O)ccc1OC | 1.78 µM (active) | 
54 | CC(=O)N1CCC2(CCN(Cc3nccs3)CC2)CC1 |  | 18.4% (inactive)
55 | COc1ccc(Oc2ncc3ncc(=O)n(CCc4ccccc4)c3n2)cc1 | 1.26 µM (active) | 
56 | O=C1CC(c2ccc3c(c2)OCO3)CN1 (centres undefined) |  | -2.08% [at 2.29 µM] (inactive)
57 | COC(=O)Cn1cc(/C=N/NC(=O)c2ccc(C#N)cc2F)c2ccccc21 |  | -10.5% [at 2.29 µM] (inactive)
58 | Cc1sc2c(c1C)c(=O)n(-c1ccccc1)c1nnc(C)n21 |  | -6.33% (inactive)
59 | CN(Cc1ccco1)c1ncnc2ccc(-c3ccc4c(c3)OCO4)cc12 | 2.51 µM (active) | 
60 | COC1(OC)N=C(NC(=O)Nc2ccccc2)C2(C#N)C(c3ccccc3)C12C#N (centres undefined) |  | -7.34% (inactive)
61 | Cc1n[nH]c(C)c1S(=O)(=O)N1CCOCC1 |  | -6.35% (inactive)
62 | CCC(=O)N1CCn2c1nc1ccccc12 |  | -0.0339% (inactive)
63 | Cc1ccc(-n2nnnc2C(=Cc2ccc(N(C)C)cc2)c2nnnn2-c2ccc(C)cc2)cc1 | 3.16 µM (active) | 
64 | Cc1nc2nc(C)c(CCC(=O)NCCCN3CCN(c4cccc(Cl)c4)CC3)c(C)n2n1 |  | -13.6% (inactive)
65 | COc1ccccc1-n1c(SCC(=O)N2CCCC2)nc2cccnc21 | 15.8 µM (active) | 
66 | CCOc1ccc(NCc2nnc(SCc3ccccc3Cl)n2-c2ccccc2)cc1 | 14.1 µM (active) | 
67 | CN(Cc1ccco1)c1ncnc2ccc(-c3ccoc3)cc12 | 25.1 µM (active) | 
68 | OCCCNc1ncnc2[nH]ncc12 |  | -20.7% [at 11.4 µM] (inactive)
69 | O=S(=O)(O)c1ccc(-c2nnc(-c3ccccn3)nc2-c2ccc(S(=O)(=O)O)o2)o1 |  | 6.48% [at 11.4 µM] (inactive)
70 | COc1cccc(-c2cncnc2Nc2ccc(F)cc2)c1 | 0.794 µM (active) | 
71 | O=C(CON1C(=O)c2ccccc2C1=O)c1ccccc1 |  | -17.5% [at 11.4 µM] (inactive)
72 | Cc1cccc(N2CC(O)=C(c3nc4ccccc4n3C)C2=N)c1 |  | -27.6% (inactive)

Row | Structure (SMILES) | AC50 | activity, negative = inhibition
73 | COc1ccc(NS(=O)(=O)c2ccc(NC(=O)c3cnn4c(C(F)F)cc(-c5ccc(C)cc5)nc34)cc2)cc1 | 1.26 µM (active) | 
74 | CCOc1ccc(NC(=O)CN2CCN(S(=O)(=O)c3ccc(Cl)cc3)CC2)cc1 | 14.1 µM (active) | 
75 | COc1ccccc1CN1CCC2(CCNCC2)CC1 |  | -17.9% (inactive)
76 | OCCN(Cc1ccccc1)Cc1cccc(Cl)c1Cl |  | 9.74% [at 11.4 µM] (inactive)
77 | CO[C@H]1COC(=O)C/C=C\[C@H](C)[C@@H](OC)COC(=O)[C@H](Cc2ccccc2)NC(=O)C/C=C\[C@@H]1C | 3.16 µM (active) | 
78 | CCCOc1ccc(Cn2c(C)nc([N+](=O)[O-])c2SCC(O)COC)cc1[N+](=O)[O-] (centres undefined) | 14.1 µM (active) | 
79 | NC(N)=N/N=C\c1ccc(O)c(C(=O)O)c1 |  | -5.15% [at 11.4 µM] (inactive)
80 | CCSc1nnc(NC(=O)Cc2ccccc2OC)s1 |  | -9.72% (inactive)
81 | Cc1cccc(C2NC(=O)c3c(sc(C)c3C)N2)c1O (centres undefined) | 12.6 µM (active) | 
82 | CN(C)Cc1cc(O)c(O)c(CN(C)C)c1 |  | -13.7% [at 11.4 µM] (inactive)
83 | O=C(Nc1ccc2ccccc2c1)[C@H]1C[C@@H]1[C@H](NP(=O)(c1ccccc1)c1ccccc1)c1ccccc1 | 2.51 µM (active) | 
84 | CC(=O)N(CC(=O)O)c1ccccc1C(=O)O |  | -0.567% (inactive)
85 | Cc1ccccc1CSc1nnc(-c2cccs2)n1Cc1ccco1 | 4.47 µM (active) | 
86 | Cc1ccccc1NC(=O)c1cnc(Nc2nc3ccccc3s2)nc1C |  | -7.53% (inactive)
87 | Cc1cccc(CNc2ncnc3ccc(-c4ccoc4)cc23)c1 | 3.98 µM (active) | 
88 | COc1ccc(CCNC(=O)CC(NS(=O)(=O)c2ccc(NC(C)=O)cc2)C(C)C)cc1OC (centres undefined) | 15.8 µM (active) | 
89 | CC(=O)OC[C@@H]1O[C@@H](O/N=C2/C[C@@H](O)[C@@H](O)[C@@H]3[C@H]4C(=O)N(c5ccc(F)cc5F)C(=O)[C@@H]4CC[C@H]23)[C@H](OC(C)=O)[C@H](OC(C)=O)[C@@H]1OC(C)=O |  | -23.8% [at 11.4 µM] (inactive)
90 | Cc1c(C)n(C)c2ccc(C(=O)Nc3cccc4ccccc34)cc12 | 14.1 µM (active) | 
91 | Cc1cccc(N2CCN(c3ccc(NC(=O)/C=C(/C(=O)O)c4ccccc4)cc3)CC2)c1 |  | 0.321% [at 2.29 µM] (inactive)
92 | Nc1nc(NCCc2ccc(O)cc2)nc2nc(-c3ccco3)nn12 | 15.8 µM (active) | 
93 | CCN(CC)CC#CCC(C)(c1ccccc1)c1ccccc1 |  | -27.1% [at 2.29 µM] (inactive)
94 | CCCC1c2c(ccc3ccccc23)Oc2ccc3ccccc3c21 |  | -11.1% [at 11.4 µM] (inactive)
